Among the test systems are HCT-15 colon; HT29 colon; SNB-75 CNS; SNB-19 CNS; U251 CNS; PC-3 prostate; SK-MEL-5 melanoma; UACC-62 melanoma; LOX IMVI melanoma; SK-MEL-28 melanoma.
What all share (experiment): NCI-60 one-dose screen, 48 h (100 = growth as untreated, 0 = no growth, -100 = all killed)
Settings in all cases: 10 µM unless noted

This is part of a sample that, as a whole, favours compounds with a hit. Of some 83,000 tested, about 20% had one in any assay.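 Negative percent growth values reflect cell death: -40 means 40% of the cells present at the start died, and -100 means all died.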 A number with no mark means an inactive call. Calls of active or inactive are those of the source. The calls were made as follows: active = growth percent below 10; inactive = the rest.

Consider `Cc1ccc(-c2cc3c(cc2O)C2CCCCC2(N2CCOCC2)O3)cc1` (stereo unspecified), for which the growth was 101% in the test with HCT-15 colon; 105% in the test with HT29 colon; 75.4% in the test on SNB-75 CNS; 98.7% in the test on SNB-19 CNS; 98.6% in the test on U251 CNS; 75.3% with PC-3 prostate. The growth in the test on SK-MEL-5 melanoma was 99.1%; with UACC-62 melanoma, 71.2%; in the test with LOX IMVI melanoma it was 87.1%; in the test with SK-MEL-28 melanoma, 111%.

For `CCCCCCCCCCCCCCCCCCOc1ccccc1CC(=O)OCCC[N+](C)(C)C`, the growth in the test with HCT-15 colon was 78.7%; with HT29 colon, 40%; in the test with SNB-75 CNS, 40.6%; in the test with SNB-19 CNS, 34.2%; in the test with U251 CNS, 24.2%; in the test with PC-3 prostate, 36.8%. For the same compound, the growth in the test with SK-MEL-5 melanoma was 43.2%; with UACC-62 melanoma, 54.2%; with LOX IMVI melanoma, 36.4%; in the test with SK-MEL-28 melanoma, 66.8%.

For the compound `CN(C)c1ccc(-c2ccc3[nH]c(=O)nc(-c4ccccc4)c3c2)cn1`, the growth with HCT-15 colon was 28.1%; with HT29 colon it was 14.1%; in the test on SNB-75 CNS it was 27.9%; with SNB-19 CNS it was 50.4%; in the test on U251 CNS, 38.1%; with PC-3 prostate, 47.2%. Besides, the values for the growth in the test with SK-MEL-5 melanoma, with UACC-62 melanoma and in the test with SK-MEL-28 melanoma were 39.6%, 48.5% and 55.8%, respectively.

Consider `COc1cccc(-c2nn(-c3ccccc3)cc2-c2ccnc(NCCNC(=O)Nc3cccc(C(F)(F)F)c3)c2)c1`, for which the growth with HCT-15 colon is 6.17% (active); with HT29 colon it was -43.6% (active); in the test on SNB-75 CNS, 46.3%; in the test on SNB-19 CNS, 36%; in the test on U251 CNS, 19.9%; in the test with PC-3 prostate it was 17.1%. Further, the growth was 39.2% in the test on SK-MEL-5 melanoma, -7.83% (active) with UACC-62 melanoma and 32.5% in the test on SK-MEL-28 melanoma.

As to `Cn1c(-c2c(N)n(Cc3ccc(C(F)(F)F)cc3)c3nc(C#N)c(C#N)nc23)nc2ccccc21`, the growth with HCT-15 colon was 12.5%; in the test with HT29 colon it was 9.72% (active); in the test with SNB-75 CNS, 15.1%; with SNB-19 CNS, 21.3%; in the test on U251 CNS, 5.09% (active); in the test with PC-3 prostate it was -26.6% (active). Also, the growth was -10.4% (active) in the test on SK-MEL-5 melanoma, 18.6% in the test on UACC-62 melanoma and 28.8% in the test with SK-MEL-28 melanoma.

Take `CCCCCCCC/C=C\CCCCCCCCOc1ccccc1CC(=O)NCC[N+](C)(C)C`: the growth in the test with HCT-15 colon is 56.6%; with HT29 colon, 33.4%; with SNB-75 CNS it was 45.9%; with SNB-19 CNS it was 25.3%; in the test with U251 CNS, 12.7%; in the test with PC-3 prostate it was 4.4% (active). In addition, the growth in the test on SK-MEL-5 melanoma is 74.7%; with UACC-62 melanoma, 66.5%; with LOX IMVI melanoma it was 74.1%; in the test with SK-MEL-28 melanoma it was 88.8%.

As to `Cc1cc(NCc2cc(Nc3ccnc4cc(Cl)ccc34)ccc2F)nc(N2CCSCC2)n1`, the growth in the test with HCT-15 colon was 1.94% (active); with HT29 colon, -27.3% (active); in the test on SNB-75 CNS it was -31.7% (active); in the test on SNB-19 CNS it was 42.9%; with U251 CNS, -71.4% (active); in the test with PC-3 prostate, 26.6%. Besides, the growth in the test on SK-MEL-5 melanoma is -13.8% (active); with UACC-62 melanoma, -54.4% (active); in the test with SK-MEL-28 melanoma, -64.3% (active).

As for `N#C/C(=C\c1ccc(-c2ccccc2F)o1)c1nc(-c2ccco2)cs1`, the growth with HCT-15 colon was 62.1%; in the test on HT29 colon it was 95.5%; with SNB-75 CNS, 60.7%; with SNB-19 CNS it was 95.2%; in the test with U251 CNS, 101%; in the test on PC-3 prostate, 78.4%. Further, the figures for the growth in the test on SK-MEL-5 melanoma, with UACC-62 melanoma and in the test on SK-MEL-28 melanoma were 84.7%, 83.9% and 104%, respectively.

Take `CSc1n(Cc2ccc3ccccc3c2)c(C)c[n+]1Cc1ccc2ccccc2c1`: the growth with HCT-15 colon was 24.4%; in the test with HT29 colon, -11.2% (active); with SNB-75 CNS, -32.4% (active); in the test with SNB-19 CNS, 3.42% (active); with U251 CNS, 2.53% (active); with PC-3 prostate, 0.0083% (active). In addition, the growth is -95.8% (active) in the test on SK-MEL-5 melanoma, -56.2% (active) with UACC-62 melanoma, -91.5% (active) in the test on LOX IMVI melanoma and -9.19% (active) in the test with SK-MEL-28 melanoma.

In the case of `O=C(Nc1cccc2c(O)c(N=Nc3ccc(S(=O)(=O)Nc4nccs4)cc3)cc(N=Nc3ccc(S(=O)(=O)Nc4nccs4)cc3)c12)C(Cl)Cl`, the growth was 60.2% in the test with HCT-15 colon; 62.8% in the test on HT29 colon; 83% with SNB-75 CNS; 73.6% in the test with SNB-19 CNS; 63.1% with U251 CNS; 15.7% in the test with PC-3 prostate. Further, the growth is 85.2% in the test on SK-MEL-5 melanoma, 89% with UACC-62 melanoma, 66.7% in the test on LOX IMVI melanoma and 82.9% in the test with SK-MEL-28 melanoma.

On to `CCCCN(CCCC)CC(C)(C)C(O)c1ccc(OC)c2ccccc12` (stereo unspecified), for which the growth with HCT-15 colon is 59.1%; with HT29 colon it was 9.09% (active); with SNB-75 CNS it was 101%; with SNB-19 CNS, 76.3%; in the test with U251 CNS, 50.3%; in the test with PC-3 prostate, 29.5%. For the same compound, the growth in the test with SK-MEL-5 melanoma is 50.7%; with UACC-62 melanoma, 56.1%; in the test on SK-MEL-28 melanoma it was 85%.

As to `Cc1c(C(=O)OC(=NC2CCCCC2)NC2CCCCC2)sc2c1c(=O)nc1c(C#N)n[nH]n12`, the growth was 114% in the test on HCT-15 colon; 96.2% with HT29 colon; 89.9% in the test with SNB-75 CNS; 109% in the test with SNB-19 CNS; 107% with U251 CNS; 118% in the test with PC-3 prostate. For the same compound, the values for the growth with SK-MEL-5 melanoma, with UACC-62 melanoma and in the test with SK-MEL-28 melanoma were 110%, 106% and 100%, respectively.

`O=c1ccn2nc3ccccc3c2[nH]1`: the growth in the test on HCT-15 colon is 91.7%; with HT29 colon it was 96.1%; in the test on SNB-75 CNS, 85.2%; in the test on SNB-19 CNS it was 95.5%; with U251 CNS it was 96.4%; with PC-3 prostate it was 88%. For the same compound, the values for the growth in the test with SK-MEL-5 melanoma, in the test with UACC-62 melanoma and with SK-MEL-28 melanoma were 96%, 92.5% and 182%, respectively.

Regarding `Clc1cccc(Cl)c1C(Nc1nc2ccccc2s1)Nc1nc2ccccc2s1`, the growth in the test on HCT-15 colon was 83.6%; in the test with HT29 colon it was 108%; with SNB-75 CNS, 80.8%; in the test with SNB-19 CNS, 99.1%; in the test with U251 CNS, 94.7%; with PC-3 prostate it was 74.2%. In addition, the growth with SK-MEL-5 melanoma is 88.4%; in the test with UACC-62 melanoma it was 95.7%; in the test on SK-MEL-28 melanoma it was 109%.
